From PubChem BioAssay

Test: blockers of RIG-like receptor reporter activation – cell-based, Sendai virus stimulus, luciferase, 10K MLSCN set, TLR/RLR signaling modifier project, primary screen (AID 602276);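 further: firefly luciferase from ISG56 promoter only with Renilla not read in this screen; 0% = Sendai virus plus DMSO and 100% = medium plus DMSO without virus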
Conditions: HEK293 RL24 IRF3 luciferase reporter, at 10 µM, active compounds read high;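 active means inhibition at or above 50% at 10 µM; inactive means inhibition below 50%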

inhibition, inactive:
COCCNc1nc(C(C)(C)C)nc2c1nnn2Cc1ccccc1Cl -0.805%
CNC(=O)CSc1nnc(-c2cc(C)cc(C)c2)o1 4.57%
CC(C(=O)c1ccccc1)n1cnc2ccccc2c1=O (stereo unspecified) 1.21%
COC(=O)COc1ccc(C(=O)OC)cc1 6.44%
CC(C)(C)OC(=O)N1CCN(c2ccc(NC(=O)c3cc4ccccc4oc3=O)cc2)CC1 16.2%
CCOC(=O)C1=C(Cn2cnc3ccccc32)NC(=O)NC1c1cc(C)ccc1C (stereo unspecified) 27.2%
COc1cc(OC)cc(C(=O)NCCN2CCOCC2)c1 7.36%
CC1=C(C(=O)OCCOC(C)C)C(c2cc3c(cc2Br)OCO3)C2=C(CCCC2=O)N1 (stereo unspecified) 20.8%
Cn1c(=O)c2ccccc2n(Cc2ccccc2F)c1=O 1.3%
COc1ccc(-c2noc(CCC(=O)Nc3nc4ccccc4s3)n2)cc1 -7.62%
Cc1cc(C)n(Cc2nc3ccccc3n2C)n1 4.33%
COC(=O)c1ccccc1NC(=O)C1CCCCC1C(=O)O (stereo unspecified) 12.8%
COc1ccc(OC)c(NC(=O)CCN2CCN(c3ccccc3F)CC2)c1 1.17%
COc1ccc(-c2cn3c(C)c(C(=O)Nc4cc(NC(C)=O)ccc4OC)sc3n2)cc1 42.7%
COc1ccc(-n2nnc3c(=O)n(C/C=C/c4ccccc4)cnc32)cc1 12.8%
Cc1ccc(S(=O)(=O)N2CCCC2C(=O)n2nc(C)cc2C)cc1 (stereo unspecified) 12.5%
